The results in this text go back to the supplement of paper PMC11001985.

Unmarked numbers belong to inactive results.

Chain of UniProt Q6NZI2 (Q6NZI2 whole entry): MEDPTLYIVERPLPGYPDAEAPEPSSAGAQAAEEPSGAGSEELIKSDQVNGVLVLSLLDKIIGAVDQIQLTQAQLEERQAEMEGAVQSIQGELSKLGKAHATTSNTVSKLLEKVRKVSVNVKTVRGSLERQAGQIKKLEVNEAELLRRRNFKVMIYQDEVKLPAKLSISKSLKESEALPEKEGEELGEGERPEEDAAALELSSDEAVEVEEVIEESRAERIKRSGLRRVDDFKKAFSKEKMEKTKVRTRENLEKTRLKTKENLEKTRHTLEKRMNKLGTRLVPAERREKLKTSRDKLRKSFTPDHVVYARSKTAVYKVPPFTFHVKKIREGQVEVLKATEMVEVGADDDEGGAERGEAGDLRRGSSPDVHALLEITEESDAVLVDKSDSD
Chain of UniProt P11717 (P11717 whole entry): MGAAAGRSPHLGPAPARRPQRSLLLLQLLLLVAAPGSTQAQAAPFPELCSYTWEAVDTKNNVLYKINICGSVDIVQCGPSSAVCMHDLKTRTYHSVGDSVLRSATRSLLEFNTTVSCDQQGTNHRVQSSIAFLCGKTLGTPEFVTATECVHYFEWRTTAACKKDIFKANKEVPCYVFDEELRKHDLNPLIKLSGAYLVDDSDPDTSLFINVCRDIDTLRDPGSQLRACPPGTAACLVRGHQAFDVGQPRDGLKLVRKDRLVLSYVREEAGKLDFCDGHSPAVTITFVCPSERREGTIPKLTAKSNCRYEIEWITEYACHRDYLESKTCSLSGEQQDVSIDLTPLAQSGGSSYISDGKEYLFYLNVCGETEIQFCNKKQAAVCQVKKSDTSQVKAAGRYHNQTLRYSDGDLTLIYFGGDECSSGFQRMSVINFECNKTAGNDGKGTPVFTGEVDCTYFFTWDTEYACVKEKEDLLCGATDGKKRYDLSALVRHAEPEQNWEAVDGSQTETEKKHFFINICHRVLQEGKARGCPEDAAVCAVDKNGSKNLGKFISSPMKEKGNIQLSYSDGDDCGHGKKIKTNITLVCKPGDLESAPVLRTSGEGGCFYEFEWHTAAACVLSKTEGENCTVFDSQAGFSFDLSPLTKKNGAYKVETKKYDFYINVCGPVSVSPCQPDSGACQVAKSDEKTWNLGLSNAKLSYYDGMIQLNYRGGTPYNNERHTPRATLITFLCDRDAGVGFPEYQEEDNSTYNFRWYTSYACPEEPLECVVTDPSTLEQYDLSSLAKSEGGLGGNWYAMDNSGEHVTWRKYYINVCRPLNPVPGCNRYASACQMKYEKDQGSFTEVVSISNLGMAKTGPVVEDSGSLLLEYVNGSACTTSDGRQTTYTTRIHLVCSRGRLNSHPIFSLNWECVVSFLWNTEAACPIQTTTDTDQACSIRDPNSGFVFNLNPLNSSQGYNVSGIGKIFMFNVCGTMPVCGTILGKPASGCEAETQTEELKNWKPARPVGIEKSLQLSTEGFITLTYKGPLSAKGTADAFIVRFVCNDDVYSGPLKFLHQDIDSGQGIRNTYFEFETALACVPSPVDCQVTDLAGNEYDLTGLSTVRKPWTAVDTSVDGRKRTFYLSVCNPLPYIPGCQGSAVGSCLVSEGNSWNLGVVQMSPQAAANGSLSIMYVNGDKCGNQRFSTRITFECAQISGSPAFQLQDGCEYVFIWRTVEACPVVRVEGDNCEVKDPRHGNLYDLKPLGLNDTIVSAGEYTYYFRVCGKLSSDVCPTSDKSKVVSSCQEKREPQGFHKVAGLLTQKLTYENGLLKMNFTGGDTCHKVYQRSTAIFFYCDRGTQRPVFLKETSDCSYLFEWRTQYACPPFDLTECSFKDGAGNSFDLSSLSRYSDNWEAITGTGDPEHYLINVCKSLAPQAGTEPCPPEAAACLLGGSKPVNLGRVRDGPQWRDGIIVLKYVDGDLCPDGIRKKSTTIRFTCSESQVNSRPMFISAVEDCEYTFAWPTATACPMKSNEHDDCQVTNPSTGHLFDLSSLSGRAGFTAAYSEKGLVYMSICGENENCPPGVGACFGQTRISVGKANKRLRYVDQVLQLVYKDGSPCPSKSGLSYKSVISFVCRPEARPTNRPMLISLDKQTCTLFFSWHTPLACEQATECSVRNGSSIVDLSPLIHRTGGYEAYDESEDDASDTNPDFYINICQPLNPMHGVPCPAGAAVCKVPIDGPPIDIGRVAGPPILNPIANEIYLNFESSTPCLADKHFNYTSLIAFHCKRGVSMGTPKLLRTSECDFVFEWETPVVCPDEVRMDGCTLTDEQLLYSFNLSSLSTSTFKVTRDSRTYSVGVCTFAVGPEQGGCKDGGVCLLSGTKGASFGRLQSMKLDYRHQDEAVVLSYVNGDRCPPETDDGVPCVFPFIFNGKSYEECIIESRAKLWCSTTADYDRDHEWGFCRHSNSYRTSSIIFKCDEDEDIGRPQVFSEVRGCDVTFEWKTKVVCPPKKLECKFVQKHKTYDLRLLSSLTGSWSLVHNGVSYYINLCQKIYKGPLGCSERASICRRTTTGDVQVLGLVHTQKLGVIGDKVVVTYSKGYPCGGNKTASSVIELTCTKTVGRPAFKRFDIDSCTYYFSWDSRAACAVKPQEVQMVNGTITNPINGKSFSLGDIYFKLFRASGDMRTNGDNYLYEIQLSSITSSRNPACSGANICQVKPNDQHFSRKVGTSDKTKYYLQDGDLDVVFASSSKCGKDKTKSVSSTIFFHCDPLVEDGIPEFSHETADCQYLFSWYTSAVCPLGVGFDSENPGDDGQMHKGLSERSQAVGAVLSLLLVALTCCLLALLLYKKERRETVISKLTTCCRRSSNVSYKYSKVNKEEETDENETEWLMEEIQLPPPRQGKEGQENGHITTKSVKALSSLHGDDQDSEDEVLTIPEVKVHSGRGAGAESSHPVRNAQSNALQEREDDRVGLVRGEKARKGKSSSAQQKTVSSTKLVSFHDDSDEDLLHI
Chain of UniProt Q9UQ80 (Q9UQ80 whole entry): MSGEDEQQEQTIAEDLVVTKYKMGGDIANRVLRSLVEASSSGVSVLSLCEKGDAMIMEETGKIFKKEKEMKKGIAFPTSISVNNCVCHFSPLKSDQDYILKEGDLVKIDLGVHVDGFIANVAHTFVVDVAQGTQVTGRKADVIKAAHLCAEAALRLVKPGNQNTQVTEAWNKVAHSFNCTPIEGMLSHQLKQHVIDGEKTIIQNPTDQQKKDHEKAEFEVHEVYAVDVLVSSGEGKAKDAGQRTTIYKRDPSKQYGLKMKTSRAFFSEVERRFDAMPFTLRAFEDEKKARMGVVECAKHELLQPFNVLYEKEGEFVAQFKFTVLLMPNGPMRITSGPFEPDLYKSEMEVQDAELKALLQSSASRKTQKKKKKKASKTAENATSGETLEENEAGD
Chain of UniProt P78310 (P78310 whole entry): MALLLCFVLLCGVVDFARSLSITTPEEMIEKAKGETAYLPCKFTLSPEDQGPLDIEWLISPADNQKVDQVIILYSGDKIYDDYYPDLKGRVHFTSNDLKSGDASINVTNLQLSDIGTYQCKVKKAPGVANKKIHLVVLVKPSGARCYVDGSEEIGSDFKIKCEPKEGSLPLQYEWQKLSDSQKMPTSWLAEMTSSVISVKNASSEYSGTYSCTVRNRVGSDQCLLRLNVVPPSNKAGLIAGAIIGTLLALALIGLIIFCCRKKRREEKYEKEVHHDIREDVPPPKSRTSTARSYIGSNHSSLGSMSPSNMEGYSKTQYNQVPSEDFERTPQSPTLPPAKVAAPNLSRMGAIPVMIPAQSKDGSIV
Chain of UniProt Q06830 (Q06830 whole entry): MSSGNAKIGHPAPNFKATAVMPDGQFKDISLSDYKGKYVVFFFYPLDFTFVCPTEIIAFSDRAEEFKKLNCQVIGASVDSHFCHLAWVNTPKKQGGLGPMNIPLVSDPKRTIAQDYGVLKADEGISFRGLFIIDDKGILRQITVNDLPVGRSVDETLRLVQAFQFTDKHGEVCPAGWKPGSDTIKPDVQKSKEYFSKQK
Chain of UniProt Q14118 (Q14118 whole entry): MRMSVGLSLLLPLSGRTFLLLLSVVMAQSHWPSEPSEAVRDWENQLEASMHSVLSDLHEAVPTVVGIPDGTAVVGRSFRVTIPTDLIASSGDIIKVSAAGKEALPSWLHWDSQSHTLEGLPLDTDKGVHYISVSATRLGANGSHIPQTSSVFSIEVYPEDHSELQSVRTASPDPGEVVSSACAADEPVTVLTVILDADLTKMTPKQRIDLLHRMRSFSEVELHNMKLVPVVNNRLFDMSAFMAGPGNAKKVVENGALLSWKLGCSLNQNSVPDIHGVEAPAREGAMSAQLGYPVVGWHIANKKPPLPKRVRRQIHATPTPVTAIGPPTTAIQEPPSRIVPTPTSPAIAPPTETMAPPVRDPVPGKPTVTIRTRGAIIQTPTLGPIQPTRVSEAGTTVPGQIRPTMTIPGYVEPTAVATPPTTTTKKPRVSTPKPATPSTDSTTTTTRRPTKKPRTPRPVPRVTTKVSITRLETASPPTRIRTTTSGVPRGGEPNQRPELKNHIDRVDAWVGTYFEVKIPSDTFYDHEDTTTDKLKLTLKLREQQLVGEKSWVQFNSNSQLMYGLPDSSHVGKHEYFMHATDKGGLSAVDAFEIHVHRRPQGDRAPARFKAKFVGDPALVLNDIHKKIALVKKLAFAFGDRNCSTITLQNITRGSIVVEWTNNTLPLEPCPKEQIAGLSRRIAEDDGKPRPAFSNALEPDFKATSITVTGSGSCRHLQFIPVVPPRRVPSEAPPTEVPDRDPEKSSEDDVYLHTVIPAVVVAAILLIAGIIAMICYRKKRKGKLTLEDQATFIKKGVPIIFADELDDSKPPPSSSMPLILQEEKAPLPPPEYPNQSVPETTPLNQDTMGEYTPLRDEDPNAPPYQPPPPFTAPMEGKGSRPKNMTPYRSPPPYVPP
Chain of UniProt P52565 (P52565 whole entry): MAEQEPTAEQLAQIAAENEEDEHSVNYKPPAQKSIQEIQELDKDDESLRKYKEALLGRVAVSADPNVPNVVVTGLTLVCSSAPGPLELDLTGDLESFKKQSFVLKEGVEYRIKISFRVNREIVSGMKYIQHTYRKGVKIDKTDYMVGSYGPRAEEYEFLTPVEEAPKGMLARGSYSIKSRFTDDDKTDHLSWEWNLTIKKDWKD
Chain of UniProt P26447 (P26447 whole entry, looked up): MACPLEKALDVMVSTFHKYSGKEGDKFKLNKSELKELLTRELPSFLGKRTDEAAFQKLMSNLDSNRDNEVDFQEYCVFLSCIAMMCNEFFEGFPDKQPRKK

Compound in this assay: C#CCNC(=O)CCSSCCC(=O)NCCc1ccc(C=O)c(C=O)c1
Briefly: lysine labeling ratio R10:1 (500 µM / 50 µM probe), SILAC-ABPP in living cells; higher = lower intrinsic lysine reactivity toward the probe, active = 2 or less. The following applies: HeLa; probe concentrations 500 vs 50 µM. The procedure, abridged:
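Living SILAC light and heavy HeLa cells in PBS at room temperature were treated with an alkyne-tagged, disulfide-linked lysine probe at 50 µM or 500 µM, with forward and reverse label swaps. The mixed lysates were clicked to biotin-azide, digested with trypsin, captured on neutravidin, released with DTT, alkylated and run by LC-MS/MS on a TIMS-TOF Pro. R for each lysine is the filtered median high-probe/low-probe MS1 peptide ratio, taken again as the median over forward and reverse replicates. Any value above 20 is set to 20.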
As to “EEF1G (lysine site: K434) (UniProt P26641)”, the “lysine labeling ratio R10:1” value was 3.73.
Under “CXADR (lysine site: K88) (UniProt P78310)” stands 1.11 (active); under UniProt P62316 (lysine site: K118), 6.15; under “FASN (lysine site: K673) (UniProt P49327)”, 2.24.
Regarding “S100A4 (lysine site: K57) (UniProt P26447)”, the “lysine labeling ratio R10:1” value is 3.85.
“CSE1L (lysine site: K17) (UniProt P55060)”: the “lysine labeling ratio R10:1” value was 1.76 (active).
Under “TPI1 (lysine site: K194) (UniProt P60174)” stands 1.22 (active); under UniProt Q9Y653 (lysine site: K215), 4.06.
As for “RBMX (lysine site: K86) (UniProt P38159)”, the “lysine labeling ratio R10:1” value was 2.06.
Under “HDGF (lysine site: K197) (UniProt P51858)” stands 2.54; under “MSN (lysine site: K388) (UniProt P26038)”, 1.79 (active).
Under FBL (lysine site: K84) (UniProt P22087) stands 3.62; under “CD55 (lysine site: K110) (UniProt P08174)”, 2.89.
Under “TGFBR3 (lysine site: K685) (UniProt Q03167)” stands 1.81 (active).
With “CD58 (lysine site: K78) (UniProt P19256)”, the “lysine labeling ratio R10:1” value was 8.22.
Under “MET (lysine site: K725) (UniProt P08581)” stands 0.656 (active); under “DAG1 (lysine site: K500) (UniProt Q14118)”, 4.65; under “PRDX1 (lysine site: K93) (UniProt Q06830)”, 4.52.
Consider “IGF2R (lysine site: K1776) (UniProt P11717)”, for which the “lysine labeling ratio R10:1” value was 2.48.
Under “ITGB5 (lysine site: K72) (UniProt P18084)” stands 2.3; under “MYH9 (lysine site: K1459) (UniProt P35579)”, 1.3 (active).
Regarding “ECE1 (lysine site: K401) (UniProt P42892)”, the “lysine labeling ratio R10:1” value is 2.77.
Under “PA2G4 (lysine site: K22) (UniProt Q9UQ80)” stands 0.568 (active); under “ARHGDIA (lysine site: K43) (UniProt P52565)”, 1.51 (active).
Under “ADAM15 (lysine site: K660) (UniProt Q13444)” stands 4.34; under UniProt Q6NZI2 (lysine site: K137), 3.08; under UniProt Q6NZI2 (lysine site: K260), 4.28.
“SPTAN1 (lysine site: K2205) (UniProt Q13813)”: the “lysine labeling ratio R10:1” value was 6.67.
Under “PA2G4 (lysine site: K287) (UniProt Q9UQ80)” stands 0.997 (active); under “MSLN (lysine site: K487) (UniProt Q13421)”, 6.18.
Under “IGF2R (lysine site: K2338) (UniProt P11717)” stands 1.29 (active).
Under “FRAS1 (lysine site: K380) (UniProt Q86XX4)” stands 2.25.
Turning to “ARHGAP17 (lysine site: K9) (UniProt Q68EM7)”, the “lysine labeling ratio R10:1” value is 1.92 (active).
In the case of “INSR (lysine site: K476) (UniProt P06213)”, the “lysine labeling ratio R10:1” value was 1.75 (active).
For the target UniProt P16144 (lysine site: K662), the “lysine labeling ratio R10:1” value was 1.57 (active).
Under “DNAJC9 (lysine site: K198) (UniProt Q8WXX5)” stands 2.94.
Under “SCFD1 (lysine site: K572) (UniProt Q8WVM8)” stands 2.58.
Under “RPS3A (lysine site: K152) (UniProt P61247)” stands 3.85; under “DDX5 (lysine site: K490) (UniProt P17844)”, 5.18; under “CALD1 (lysine site: K534) (UniProt Q05682)”, 0.785 (active).
